In PubChem BioAssay (EPA / NIEHS):
Results filed as inconclusive are left out. Calls of active or inactive are those of the source. How the source made its calls: active means hit-call score of the fitted dose curve at least 0.9, where 1 is the maximum; inconclusive means response in the unintended direction; inactive means score below 0.9.

Assay: TOX21_PR_BLA_Followup_Antagonist_viability: Viability Assessment in the Tox21 HEK293 Progesterone Receptor (PR) Antagonism Beta-lactamase Follow-Up Assay (AID 2283936);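 further: hits lower the luminescence signal meaning cytotoxicity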
Procedure: TOX21_PR_BLA_Followup is a secondary assay for specificity for the TOX21_PR_BLA_Agonist assay. To differentiate true PR agonists from cytotoxic substances, this follow up assay is multiplexed with a cell viability assay. The compounds were also tested for auto fluorescence that may interfere with the biological target readout resulting in potential false positives and/or negatives. To identify the compounds that stimulate PR signaling, a PR-UAS-bla GripTite cell line i.e. PR-UAS-bla HEK293T (Invitrogen, Carlsbad, CA, USA) containing a beta-lactamase reporter gene under the control of an UAS response element was used to screen Tox21 10K compound library. The cytotoxicity of the Tox21 compound library against the PR-bla cell line was tested in parallel by measuring the cell viability using CellTiter-Glo assay in the same wells. TOX21_PR_BLA_Followup_Antagonist_viability is a component of the TOX21_PR_BLA_Followup_Antagonist assay. This component measures cell viability using the CellTiter-Glo Luciferase-coupled ATP quantitation.TOX21_PR_BLA_Followup_Antagonist_viability used a type of viability reporter where loss-of-signal activity can be used to understand changes in the cell viability. Furthermore, this assay endpoint can be referred to as a secondary readout, because this assay has produced multiple assay endpoints where this one serves a viability function. To generalize the intended target to other relatable targets, this assay endpoint is annotated to the cell cycle intended target family, where the subfamily is cytotoxicity.
Assay Protocol: PR-UAS-bla HEK293T cells were dispensed at 3,000 cells/4 uL of assay medium containing 2% charcoal stripped FBS per well into black wall/clear-bottom 1536-well plates using a Multidrop Combi (ThermoFisher Scientific, Waltham, MA) dispenser. After the assay plates were incubated at a 37C and 5% CO2 for 4 hr, 23 nL of compounds dissolved in DMSO, positive controls or DMSO only was transferred to the assay plate by a Pintool station (Kalypsys, San Diego, CA), followed by addition of 1 uL of R5020 in assay medium using a Flying Reagent Dispenser (FRD, Aurora Discovery, San Diego, CA). The plates were incubated at 37C and 5% CO2 for 16 hr. Then 1 uL of LiveBLAzer B/G FRET substrate was added using a Flying Reagent Dispenser, the plates were incubated at room temperature for 2 hours, and fluorescence intensity was measured by an Envision plate reader (PerkinElmer, Shelton, CT). For cell viability readout that measures cytotoxicity, 4 uL/well of CellTiter-Glo reagent was added into the assay plates using a FRD. After 30 min incubation at room temperature, the luminescence intensity in the plates was measured using a ViewLux (PerkinElmer) plate reader.

Compound	outcome	AC50
COc1ccc(C(Cl)=C(c2ccc(OC)cc2)c2ccc(OC)cc2)cc1	inactive	–
CC(C)(c1cc(Br)c(OCCO)c(Br)c1)c1cc(Br)c(OCCO)c(Br)c1	–	54 µM (active)
C[C@]12C=CC(=O)C=C1CC[C@@H]1[C@@H]2[C@@H](O)C[C@@]2(C)[C@H]1CC[C@]2(O)C(=O)CO	inactive	–
C#CC1(O)CC[C@H]2[C@@H]3CCC4=CCCC[C@@H]4[C@H]3CC[C@@]21C (stereo not given in full)	inactive	–
CCC(=O)Oc1ccc(/C(CC)=C(\CC)c2ccc(OC(=O)CC)cc2)cc1	inactive	–
CCOC(=O)c1ccccc1C(=C1C=C(Br)C(=O)C(Br)=C1)c1cc(Br)c(O)c(Br)c1	inactive	–
CC(=O)[C@H]1[C@H](C#N)C[C@H]2[C@@H]3CC=C4C[C@@H](O)CC[C@]4(C)[C@H]3CC[C@@]21C	inactive	–
Nc1ccc(-c2ccc(F)cc2)cc1	inactive	–
Cc1ccc(C(C)c2ccc(C)c(C)c2)cc1C	inactive	–
C[C@]12CCC(=O)C=C1CC[C@@H]1[C@@H]2C(=O)C[C@@]2(C)[C@H]1CC[C@]2(O)C(=O)CO	inactive	–
